Sampled rows, rich in hits. Any-hit rate of the full collection: about 19%.
TDP1 cell noCPT: qHTS for Inhibitors of human tyrosyl-DNA phosphodiesterase 1 (TDP1): qHTS in cells in absence of CPT | DT40 Tdp1-/- hTDP1 cells, no CPT, ATP luminescence, 48 h | Potency, µM (doses to about 46.2 µM), inactives show top-dose activity change, negative = growth inhibition, most hits filed as inhibitors | 420,000 compounds, 15% hits; note: potency is the fitted concentration of half-maximal effect; nearly all actives have a fitted effect of over 55% in size
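No-CPT arm: Tdp1-/-;hTDP1 DT40 cells (400/well) plus compounds, incubated ≥48 hr at 37 °C. Readout CellTiter-Glo luminescence.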
HT1080-NT tox: qHTS for induction of synthetic lethality in tumor cells producing 2HG: qHTS for the HT-1080-NT fibrosarcoma cell line. HT-1080-NT fibrosarcoma viability, CellTiter-Glo ATP luminescence, 48 h. Potency, µM (highest dose often 46.1 µM), for inactives: top-dose activity, negative = less viability, actives largely listed as cytotoxic. 360,000 compounds, 1.6% hits;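 note: NT is the 2HG producing partner of a matched IDH1 knockdown line; potency is the fitted concentration of half-maximal effect; 0% = DMSO-treated cells and -100% = media-only wells without cells; nearly all actives have a fitted effect of over 55% in size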
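750 cells/well, RPMI + 5% FBS; 2 h settle, compound pin-transfer, 48 h at 37 degrees C. CellTiter-Glo 10 min RT, luminescence. Normalized to DMSO and media-only wells.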
HT1080 IDH1KD tx: qHTS for induction of synthetic lethality in tumor cells producing 2HG: qHTS for the HT-1080-IDH1KD cell line. HT-1080 IDH1 knockdown viability, ATP luminescence, 48 h. Potency, µM (series often up to 46.1 µM), inactives show at the top dose activity, negative = toxicity, actives largely listed as cytotoxic. 360,000 compounds, 2% hits;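 note: potency is the fitted concentration of half-maximal effect; 0% = DMSO wells and -100% = cell-free medium wells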
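After a 2 h attachment period, IDH1KD HT-1080 cells took pin-transferred compound for 48 h at 37 °C; ATP-based luminescence after 10 min room-temperature reagent incubation reported viability.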
DT40 TDP1 CPT: qHTS for Inhibitors of human tyrosyl-DNA phosphodiesterase 1 (TDP1): qHTS in cells in presence of CPT. 420,000 compounds, 12% hits. chicken DT40 Tdp1-/-;hTDP1 cells + 20 nM CPT, ATP luminescence, 48 h. Potency, µM (titrated, usually from 46.2 µM), inactives show at the top dose activity change, negative = growth inhibition, actives largely listed as inhibitors; note: potency is the fitted concentration of half-maximal effect; nearly all actives have a fitted effect of over 55% in size
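Cell growth measured by CellTiter-Glo luminescence after a minimum 48 h, 37 C compound exposure with 20 nM CPT in Tdp1-knockout DT40 cells stably expressing hTDP1, seeded 400/well; qHTS titration format.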
IL1B secr inh: qHTS for Inhibitors of Inflammasome Signaling: IL-1-beta AlphaLISA Primary Screen; THP-1 LPS/ATP IL-1B secretion, AlphaLISA, 16 h; active compounds read low; 360,000 compounds, 4.7% hits; activity change, % at 57.5 µM; AID 743279, 2014; in the data active = activity change below about -50%; inconclusive = mostly about -30% to -49%
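THP-1 cells pretreated 1 hr with compounds (up to 57.5 uM final), then stimulated with LPS (250 ng/mL final) plus ATP (1.25 mM final); secreted IL-1B measured by AlphaLISA after 16 hr, decreased signal indicating inhibition.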
The depositor's hits bear a star; ? = inconclusive; / = not tested or not shown; [ ] = remark or other dose. Unless noted, calls come from the whole dose curve; as a rule, active = well fitted curve in the direction sought with a large enough effect; inconclusive = small, poorly fitted or top-dose-only effect, or another doubt; inactive = no such curve, though single readings can be large; an effect the other way counts as inactive or inconclusive. Unless noted, % is set by controls: 0 for no effect and ±100 for the full control effect.

SMILES	TDP1 cell noCPT	HT1080-NT tox	HT1080 IDH1KD tx	DT40 TDP1 CPT	IL1B secr inh
COc1ccc(N2CCN(CCCNC(=O)c3ccc4nc(N5CCCCC5)sc4c3)CC2)cc1	?	/	/	16µM*	/
Cc1ccc(-c2csc(N3CCN(CCCn4c(-c5ccncc5)nc5ccccc54)CC3)n2)cc1	3.7µM*	?	?	5.8µM*	3
O=C(Nc1cc(=O)[nH]c(=O)[nH]1)c1cc(Cl)ccc1Cl	4.1µM*	?	3.3µM*	3.3µM*	59
CC1C(=O)N(Cc2cn(CCC3OCCO3)nn2)CCS(=O)(=O)N1Cc1ccc(-c2ccc(Cl)c(Cl)c2)cc1 (stereo unspecified)	6.5µM*	?	?	15µM*	-19
CCOC(=O)C1(Cc2cccc(OC)c2)CCN(Cc2cccc(O)c2)CC1	?	-5%	-4%	-17%	?
Cc1cccc(NS(=O)(=O)c2ccc(C(=O)NCC3(N4CCCCC4)CCCCC3)cc2)c1C	15µM*	-18%	?	21µM*	-53*
Cc1ccccc1-c1cc(C(=O)NCc2cccc(C(F)(F)F)c2)nn1CC1CC(c2cccc([N+](=O)[O-])c2)=NO1 (stereo unspecified)	23µM*	0%	3%	?	-1
COc1ccc(C(=O)C=CNNC(=O)c2ccc(Cl)cc2)cc1	?	-28%	?	3.3µM*	148
C[C@@H]1CCCCO[C@H](CN(C)C(=O)Nc2cccc3ccccc23)[C@@H](C)CN([C@H](C)CO)C(=O)c2cc(NC(=O)c3ccccc3)ccc2O1	3.7µM*	-2%	1%	4.6µM*	-25
O=C1N[C@H](Cc2ccccc2)COC(=O)[C@H](Cc2ccc(F)cc2)C/C=C\C[C@H]1CC(=O)N(CCO)Cc1ccccc1	?	?	-29%	?	-10
COc1ccccc1NC(=O)C1=C(C)Nc2c(C(=O)Nc3ccc(F)cc3)cnn2C1c1cccc([N+](=O)[O-])c1 (stereo unspecified)	23µM*	/	/	?	/
Nc1ccn([C@@H]2O[C@H](CNCc3ccc(N4CCNCC4)cc3)[C@@H](O)[C@H]2O)c(=O)n1	-6%	16%	-13%	-5%	11
CCOCCn1c(CN2CCc3ccccc3C2)nc2c1c(=O)n(C)c(=O)n2C	10µM*	13%	11%	23µM*	61
O=[N+]([O-])c1ccc(NC(=S)NCCc2ccc(F)cc2)cc1	16µM*	?	23µM*	16µM*	-23
N#Cc1c2nc3ccccc3nc2n2cc(NC(=O)c3ccc(F)cc3)ccc12	4.6µM*	-2%	7%	4.1µM*	-7
Cc1ccc(-c2noc(CSc3nnc(Cc4ccccc4)n3-c3cccc(C)c3)n2)cc1	18µM*	1%[9.24 µM]	?	?	?
O=C(NCCCc1nc2ccccc2n1Cc1ccc(Cl)cc1)C1CCCCC1	21µM*	/	/	16µM*	/
CCOC(=O)c1cc(C#N)c(C)nc1N(CC)CC	-5%	15%	2%	15%	9
O=c1c2ccccc2[nH]c2ccc(F)cc12	9.2µM*	-4%	-3%	21µM*	-22
COc1ccc(Cn2ccc3nc(C)c(C(=O)N4CCN(c5cc(C)ccc5C)CC4)cc3c2=O)cc1	23µM*	/	/	21µM*	/
Cc1cc(C)nc(SC2CC(=O)N(c3ccc(Br)cc3)C2=O)n1 (stereo unspecified)	?	-5%	-11%	?	29
COc1ccc(Cl)cc1NC(=S)N1CCN(C(=O)C2CCCO2)CC1 (stereo unspecified)	-6%	3%	0%	-7%	21
CNC(=O)COC(=O)c1c2c(nc3ccccc13)CCC2	?	0%	-1%	?	20
Clc1cccc(OCCOCCN2CCNCC2)c1Cl	23µM*	-19%	-26%	-18%	-22
COCCNc1ncnc2c1ncn2[C@H]1CN(Cc2ccc(F)cc2)C[C@@H](CO)O1	-17%	?	0%	-18%	20
SMILES	TDP1 cell noCPT	HT1080-NT tox	HT1080 IDH1KD tx	DT40 TDP1 CPT	IL1B secr inh
CC(C)C[C@H]1CNC(=O)C(=O)N1CC1CCN(CCC(C)c2ccccc2)CC1 (stereo partly specified)	-1%	4%	14%	-3%	-15
CCOC(=O)N1CCN(Cc2nc3cc(NC(=O)CC)ccc3n2C(C)C)CC1	0.73µM*	/	/	0.92µM*	/
Cn1c(=O)n(-c2ccc(C(C)(C)C#N)cc2)c2c3cc(-c4cnc5ccccc5c4)ccc3ncc21	0.05µM*	/	/	0.25µM*	/
COc1ccc(N2CCN(C(=O)CNC(=O)c3nn(-c4ccc(OC)cc4)c(=O)c4ccccc34)CC2)cc1	18µM*	-6%	-5%	?	?
O=C(CSc1nnc(Cc2csc(Nc3cccc(Cl)c3)n2)o1)N1CCc2ccccc21	21µM*	-12%	-8%	18µM*	?
O=S(=O)(c1ccc(Br)cc1)N1CCN(Cc2ccco2)CC1	-11%	1%	-2%	-12%	-14
Cc1nc(Sc2nnnn2C2CC2)c2c(-c3ccccc3)csc2n1	11µM*	/	/	?	/
Cn1nc(C(C)(C)C)cc1NC(=O)C1(C)CCN1C(=O)CC(c1ccccc1)c1ccccc1 (stereo unspecified)	18µM*	6%	-6%	18µM*	-20
Cc1ccc(C)c(Nc2nc3nonc3nc2Nc2cccc(C)c2C)c1	2.9µM*	/	/	3.7µM*	/
CCOC(=O)c1ccc(Nc2c(OCC)c(=O)c2=O)cc1	-4%	-1%	-2%	1%	-6
COc1ccc(OC)c(CN2CCC(C(=O)N(C)CCc3ccc(OC)c(OC)c3)CC2)c1	13%	7%	-5%	-3%	2
O=C(Nc1ccc(C(=O)O)cc1)/C(=C\c1ccccc1)NC(=O)c1ccccc1	-6%	0%	11%	3%	0
CCCNC(=O)C1(CC2CC(c3ccccc3)=NO2)CCN(C(=O)c2cc(OCC)c(OCC)c(OCC)c2)CC1 (stereo unspecified)	?	-5%	0%	?	?
O=C(NCC1CCCO1)c1ccc(NC(=O)c2cc(F)c(F)cc2Cl)cc1 (stereo unspecified)	-5%	-1%	2%	6%	7
O=C(CSCc1cnn(-c2ccccc2)c1-n1cccc1)NCc1cccnc1	?	-2%	-3%	?	-22
O=C(C1CCC(=O)N1Cc1ccccc1Cl)N1CCN(c2cccc(Cl)c2)CC1 (stereo unspecified)	23µM*	-14%	?	23µM*	-2
CC(C)(C)NC(=S)N/N=C/c1cccnc1	26µM*	22%	8%	15µM*	-1
COc1cc(OC)c2c(-c3ccccc3)cc(=O)oc2c1C(CCN1CCCC1)c1ccc2c(c1)OCO2 (stereo unspecified)	?	-22%	?	?	-21

Screening data from PubChem.
